{"source": "PubChem BioAssay (EPA / NIEHS)", "key": {"THRB (gene 7068) [1]": {"target": "THRB (gene 7068) (UniProt P10828)", "sequence (P10828 whole entry, looked up, the tested form may be a part)": "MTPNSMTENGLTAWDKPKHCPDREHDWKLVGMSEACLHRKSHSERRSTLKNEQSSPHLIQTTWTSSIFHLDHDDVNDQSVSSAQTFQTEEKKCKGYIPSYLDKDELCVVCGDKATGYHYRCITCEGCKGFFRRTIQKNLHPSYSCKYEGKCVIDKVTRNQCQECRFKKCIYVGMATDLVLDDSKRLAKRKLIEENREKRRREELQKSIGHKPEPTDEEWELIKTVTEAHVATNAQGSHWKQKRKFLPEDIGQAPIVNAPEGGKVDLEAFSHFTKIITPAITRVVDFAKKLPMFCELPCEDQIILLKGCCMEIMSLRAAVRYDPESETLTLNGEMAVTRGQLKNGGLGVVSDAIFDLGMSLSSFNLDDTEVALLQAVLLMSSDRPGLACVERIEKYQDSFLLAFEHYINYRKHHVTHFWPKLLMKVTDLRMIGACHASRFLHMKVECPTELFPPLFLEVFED", "assay": "TOX21_TRB_BLA_Antagonist_Followup_ratio: Tox21 Thyroid Hormone Receptor beta Antagonism Beta-lactamase (BLA) Follow-Up Assay, Ratio (AID 2283958)", "procedure,_shortened": "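Using charcoal-stripped 2% FBS medium, human TRβ-LBD/GAL4 reporter HEK293T cells received test compounds for 18 h. The endpoint is the cleaved-to-uncleaved substrate ratio (460/530 nm).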"}, "[2]": {"assay": "TOX21_TRB_BLA_Antagonist_Followup_viability: Viability Assessment in the Tox21 Thyroid Hormone Receptor beta Antagonism Beta-lactamase (BLA) Follow-Up Assay (AID 2283961)", "procedure,_shortened": "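TRβ-bla HEK293T (human TRβ LBD fused to GAL4 DBD), 3,000 cells/well, 2% charcoal-stripped FBS, phenol red-free medium; 18 h compound exposure, 37C; CellTiter-Glo 30 min RT; luminescence, loss-of-signal readout.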"}, "THRB (gene 7068) [3]": {"target": "THRB (gene 7068) (UniProt P10828)", "assay": "TOX21_TRB_COA_Antagonist_Followup_ratio: Tox21 Thyroid Hormone Receptor beta Antagonism through Coactivator Recruitment Follow-Up Assay, Ratio (AID 2283967)", "procedure,_shortened": "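Coactivator (SRC-2) recruitment to purified GST-TRβ ligand-binding domain is monitored by terbium-to-fluorescein energy transfer, emission ratio 520:495 nm. DMSO wells define 0% and T3 wells 100% activity.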"}, "[4]": {"target": "Retinoic acid receptor RXR-alpha (Homo sapiens) (UniProt P19793)", "sequence (P19793 whole entry, looked up)": "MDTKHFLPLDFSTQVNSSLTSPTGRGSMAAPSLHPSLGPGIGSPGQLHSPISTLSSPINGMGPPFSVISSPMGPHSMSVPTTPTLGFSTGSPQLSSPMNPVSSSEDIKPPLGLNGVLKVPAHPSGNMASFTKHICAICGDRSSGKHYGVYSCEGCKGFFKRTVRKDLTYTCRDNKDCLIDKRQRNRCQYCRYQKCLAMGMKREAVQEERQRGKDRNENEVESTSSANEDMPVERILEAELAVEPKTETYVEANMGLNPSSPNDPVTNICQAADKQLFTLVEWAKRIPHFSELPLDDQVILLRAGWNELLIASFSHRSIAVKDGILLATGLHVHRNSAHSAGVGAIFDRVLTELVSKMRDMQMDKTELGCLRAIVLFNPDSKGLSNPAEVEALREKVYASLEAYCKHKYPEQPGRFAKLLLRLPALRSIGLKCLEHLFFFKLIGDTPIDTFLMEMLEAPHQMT", "assay": "TOX21_TR_RXR_BLA_Antagonist_Followup_ratio: Tox21 Thyroid Hormone Receptor beta Retinoid X Receptor alpha (RXRa) Antagonism Beta-lactamase (BLA) Follow-Up Assay, Ratio (AID 2283972)", "procedure,_shortened": "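HEK293T RXRa-bla, 2% charcoal-stripped FBS medium, 16 h compound exposure at 37C, qHTS 11 conc x3. CCF4 FRET ratio ch2/ch1 (460:530), DMSO = baseline, loss-of-signal fit.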"}, "THRB (gene 7068) [5]": {"target": "THRB (gene 7068) (UniProt P10828)", "assay": "TOX21_TRB_COA_Agonist_Followup_ratio: Tox21 Thyroid Hormone Receptor beta Agonism through Coactivator Recruitment Follow-Up Assay, Ratio (AID 2283963; active = hit-call score of the fitted dose curve at least 0.9, where 1 is the maximum; inactive = score below 0.9)", "source_text": "TOX21_TRb_COA_Agonist_Followup is a secondary assay for specificity for the TOX21_TR_GH3_LUC_Agonist assay. The LanthaScreen TR-FRET TR coactivator assay kits were used to determine TR activity in a cell-free functional assay. A time-resolved fluorescence resonance energy transfer (TR-FRET) signal was indicative of coactivator (SRC-2) recruitment.TOX21_TRB_COA_Agonist_Followup_ratio is assay component calculated in the TOX21_TRB_COA_Agonist_Followup assay. The TR-FRET ratio of acceptor emission (ch2) to donor emission (ch1) is indicative of the resonance energy transfer to the fluorescein tag on the coactivator peptide following recruitment to the receptor.Data from the assay component TOX21_TRB_COA_Antagonist_Followup_ratio was analyzed into 1 assay endpoint. This assay endpoint, TOX21_TRB_COA_Antagonist_Followup_ratio, was analyzed in the positive analysis fitting direction relative to DMSO as the negative control and baseline of activity. Using a type of inducible reporter, gain-of-signal activity can be used to understand changes in the reporter gene as they relate to the gene THRB. Furthermore, this assay endpoint can be referred to as a primary readout, because this assay has produced multiple assay endpoints and this ratio serves a reporter gene function to understand target activity. […]"}, "[6]": {"target": "Retinoic acid receptor RXR-alpha (Homo sapiens) (UniProt P19793)", "assay": "TOX21_TR_RXR_BLA_Agonist_Followup_ratio: Tox21 Thyroid Hormone Receptor beta Retinoid X Receptor alpha (RXRa) Agonism Beta-lactamase (BLA) Follow-Up Assay, Ratio (AID 2283968)", "procedure,_shortened": "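Agonism is scored as an increase in the 460:530 nm beta-lactamase substrate ratio over DMSO in RXRa-UAS-bla HEK293T cells exposed for 16 h to 11 compound concentrations.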"}, "[7]": {"assay": "CCTE_Harrill_HTTr_Viability_DMEM_6hr: (Pilot) CCTE's 6-hour Cell Viability Assessment for the High-Throughput Transcriptomics (HTTr) Platform, in MCF-7 cells cultured in DMEM + 10% fetal bovine serum, Harrill Lab (AID 2283973; active = hit-call score of the fitted dose curve at least 0.9, where 1 is the maximum; inactive = score below 0.9)", "procedure,_shortened": "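Propidium iodide uptake imaged by high-content analysis after six hours of chemical treatment in an eight-concentration series. Cells: MCF-7 grown in DMEM with 10% fetal bovine serum; DMSO as baseline.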"}, "[8]": {"assay": "CCTE_Harrill_HTTr_Viability_DMEM_12hr: (Pilot) CCTE's 12-hour Cell Viability Assessment for the High-Throughput Transcriptomics (HTTr) Platform, in MCF-7 cells cultured in DMEM + 10% fetal bovine serum, Harrill Lab (AID 2283974; active = hit-call score of the fitted dose curve at least 0.9, where 1 is the maximum; inactive = score below 0.9)", "procedure,_shortened": "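Propidium iodide dye exclusion imaged by high-content microscopy after 12 h chemical exposure (eight concentrations) of MCF-7 cells grown in DMEM plus 10% FBS; values fitted in both directions relative to DMSO.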"}, "[9]": {"assay": "CCTE_Harrill_HTTr_Viability_DMEM_24hr: (Pilot) CCTE's 24-hour Cell Viability Assessment for the High-Throughput Transcriptomics (HTTr) Platform, in MCF-7 cells cultured in DMEM + 10% fetal bovine serum, Harrill Lab (AID 2283975; active = hit-call score of the fitted dose curve at least 0.9, where 1 is the maximum; inactive = score below 0.9)", "procedure,_shortened": "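Pilot study: propidium iodide dye exclusion, imaged by high content microscopy, after 24 h compound exposure (eight concentrations) in MCF-7 cultured in DMEM + 10% fetal bovine serum; DMSO served as negative control and baseline.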"}, "[10]": {"assay": "TOX21_TR_RXR_BLA_Agonist_Followup_viability: Viability Assessment in the Tox21 Thyroid Hormone Receptor beta Retinoid X Receptor alpha (RXRa) Agonism Beta-lactamase (BLA) Follow-Up Assay (AID 2283970)", "procedure,_shortened": "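Luminescent ATP read (CellTiter-Glo) after 16h exposure of RXRa-UAS-bla HEK293T cells at 37C/5% CO2. Activity normalized to DMSO; signal loss scored as reduced viability.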"}}, "note": "Records with an inconclusive call do not appear. The source made the active and inactive calls. The calls were made as follows, unless noted: active = hit-call score of the fitted dose curve at least 0.9, where 1 is the maximum; inconclusive = response in the unintended direction; inactive = score below 0.9.", "data": [{"molecule": "COc1cc(C(=O)NC2CCN(C)CC2)ccc1Nc1ncc2c(n1)N(C1CCCC1)CC(F)(F)C(=O)N2C", "values": [{"measurement": "AC50", "setting": "THRB (gene 7068) [1]", "result": "3.69 µM (active)"}, {"measurement": "AC50", "setting": "[2]", "result": "46.7 µM (active)"}, {"measurement": "outcome", "setting": "THRB (gene 7068) [3]", "result": "inactive"}, {"measurement": "outcome", "setting": "[4]", "result": "inactive"}]}, {"molecule": "O=C1O[C@H]([C@@H](O)CO)C(O)=C1O", "values": [{"measurement": "outcome", "setting": "THRB (gene 7068) [5]", "result": "inactive"}, {"measurement": "outcome", "setting": "[6]", "result": "inactive"}]}, {"molecule": "CC1(C)NC(=O)N(c2ccc([N+](=O)[O-])c(C(F)(F)F)c2)C1=O", "values": [{"measurement": "outcome", "setting": "[7]", "result": "inactive"}, {"measurement": "outcome", "setting": "[8]", "result": "inactive"}, {"measurement": "outcome", "setting": "[9]", "result": "inactive"}]}, {"molecule": "O=C(O)Cc1cc(I)c(Oc2ccc(O)c(I)c2)c(I)c1", "values": [{"measurement": "outcome", "setting": "[10]", "result": "inactive"}]}]}
